# This is a sample that favours compounds with a hit; in the whole collection about 5.7% have one here.
# TGFb SMAD3 inh: TGF-b pathway inhibition. HepG2 CAGA-GFP TGF-b/SMAD3 reporter, GFP fluorescence, 18 h; TGF-beta stimulated, 500 pg/mL final. Potency, µM (highest dose often 46.1 µM), for inactives: at the highest dose activity, negative = inhibition, most hits filed as inhibitors. 410,000 tested, 1.2% active. AID 588855; also: potency is read from the fitted curve at half-maximal effect; % is scaled to controls: 0 for no effect and ±100 for the full control effect; nearly all actives have a fitted effect of over 65% in size
#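 Inhibition was scored as loss of TGF-beta-induced (500 pg/mL final, 18 hours, 37 degrees C) GFP in HEPG2 cells carrying a CAGA-GFP reporter, in DMEM with 1% FBS. Well GFP was summed per cell; Activity was normalised to unstimulated and stimulated DMSO wells, then concentration-response fitting.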
# IL-1B inflam inh: blocks inflammasome-driven IL-1 beta release; THP-1 LPS/ATP IL-1B secretion, AlphaLISA, 16 h; hits give low values; 360,000 tested, 4.7% active; AID 743279; activity change, % at 57.5 µM; in the data active = activity change below about -50%; inconclusive = mostly about -30% to -49%; also: % is scaled to controls: 0 for no effect and ±100 for the full control effect
#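 Secreted IL-1B measured by AlphaLISA bead assay after 16 h compound exposure of THP-1 cells; compounds (final up to 57.5 uM) added 1 h before LPS (250 ng/mL) and ATP (1.25 mM) stimulation; lower signal means less secretion.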
# ATXN2 expr inh: reduces ATXN2 reporter expression in HEK-293 cells; HEK-293 ATXN2-luciferase reporter, luminescence, 24 h; Potency, µM (series often up to 57 µM), for the others: at the top dose activity change, negative = inhibition, hits mostly inhibitors; 360,000 tested, 0.72% active; AID 1745845; also: potency is read from the fitted curve at half-maximal effect; % is scaled to controls: 0 for no effect and ±100 for the full control effect; nearly all actives have a fitted effect of over 55% in size
#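 qHTS (up to 57 uM final) was run with 24 h compound exposure of reporter cells at 37 °C. Each well was multiplexed: SteadyGlo luminescence measured ATXN2-luciferase expression after a fluorogenic Gly-Phe-AFC viability readout (25 uM final).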
# HepG2 viability: counter-screen for TGF-b inhibitors: cytotoxicity in HepG2 cells; AID 588856; HepG2 CAGA-GFP viability, ATP luminescence, 18 h; 410,000 tested, 0.76% active; Potency, µM (highest dose often 46.1 µM), inactives show top-dose activity change, negative = cytotoxicity, most hits filed as cytotoxic; also: potency is read from the fitted curve at half-maximal effect
#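 CellTiter-Glo luminescence gave cytotoxicity after 18 hours at 37 degrees C. The cells were HepG2 CAGA-GFP in 1% FBS DMEM, stimulated with 500 pg/mL TGF-beta after compound addition. %Activity was normalised to no-cell wells (complete cell-killing) and DMSO (no toxicity), and curves were fitted and classified.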
# S2 tox: reduces viability in counter-screen for ATXN expression inhibitors; S2 cells (HEK-293 line with an ATXN2-luciferase reporter) viability, CellTiter-Fluor protease fluorescence, 24 h; Potency, µM (highest dose often 56.7 µM), actives largely listed as cytotoxic; 400,000 tested, 0.49% active; also: potency is read from the fitted curve at half-maximal effect; nearly all actives have a fitted effect of over 40% in size
# Starred values were filed as active, the others as inactive; i = inactive; ? = inconclusive; nt = no result given; [ ] = another dose, or the depositor's remark. Unless noted, calls follow the shape of the dose curve; as a rule, active = well fitted curve in the direction sought with a large enough effect; inconclusive = small, poorly fitted or top-dose-only effect, or another doubt; inactive = no such curve, though single readings can be large; an effect the other way counts as inactive or inconclusive.
SMILES,TGFb SMAD3 inh,IL-1B inflam inh,ATXN2 expr inh,HepG2 viability,S2 tox
COc1ccc(CCNC(=O)c2ccc3c(c2)N=C(C)c2cc(C)ccc2S3)cc1OC,?,nt,?,-29.7%,?
O=S1(=O)N(Cc2ccccc2)CCCN1Cc1ccc(F)cc1Cl,-11.5%,nt,nt,-29.9%,nt
CCCCCn1c(=O)c(C(=O)Nc2nc3ccccc3[nH]2)c(O)c2ccccc21,-11.1%,14.7,-9.3%,-63.1%,i
CCCN(C(=O)c1cc2c(=O)oc3ccccc3c2s1)c1cccc(Cl)c1,?,nt,11.8%,-2.5%,i
Cc1ccc2c(c1)C1CN(C)CCC1N2C(=O)Nc1cccc(Cl)c1 (configuration not stated),6.8%,-52.6*,?,-43.0%,i
CCOC(=O)[C@]12Cc3cc(C)ccc3[C@H]1N(CCC(=O)OC)C(=O)c1cc(OC)ccc12,nt,-124.0*,22.4µM*,nt,15.8µM*
Cc1nn(Cc2ccccc2)c(C)c1C=C1C(=O)NC(=O)NC1=O,11.3%,-106.1*,3.4%,-9.4%,i
c1ccc(-c2ccc(-c3n(-c4ccccn4)c4ccccc4[n+]3-c3ccccn3)cc2)cc1,17.8µM*,-9.5,nt,-7.2%,?
C=CCN1C(=O)/C(=C/c2cccs2)C(=O)NC1=S,?,-104.1*,-5.7%,-80.7%,?
Oc1ccc(Cl)cc1Cc1ccccc1,?,12.1,?,-28.6%,?
COc1ccc(-c2cc(=NCCC(=O)O)c3cc(C)ccc3o2)cc1,4.8%,-58.1*,23.5%,-28.9%,nt
CCCCCN1C(=O)c2ccccc2[C@@]2(C(=O)OCC)Cc3cc(OC)ccc3[C@@H]12,nt,nt,?,nt,12.6µM*
CCCCC1(CCCC)C(=O)NC(=Nc2cccc(C)c2)NC1=O,?,-56.1*,?,-13.6%,i
O=P(Nc1cccc(F)c1)(Oc1ccccc1F)Oc1ccccc1F,?,0.0,-30.4%,-46.6%,i
O=C(Nc1ccc(Cl)c(Cl)c1)O/N=C/c1ccncc1,?,-93.7*,5.3%,-44.3%,i
CCOC(=O)[C@]12Cc3cc(OC)ccc3[C@H]1N(Cc1ccccc1)C(=O)c1ccccc12,?,-22.9,?,-12.7%,?
CC1N(C)c2cc(NC(=O)c3ccco3)c(P(=O)(Nc3ccc([N+](=O)[O-])cc3)N3CCOCC3)cc2C1(C)C (configuration not stated),?,-54.9*,-24.0%,-36.8%,i
Cc1cccc(Cn2c(SCc3ccc(C(=O)NC4CCCCC4)cc3)nc3cccnc32)c1,7.6%,nt,?,10.6%,?
CCc1ccc2c(c1)Sc1ccccc1CC2N1CCN(C)CC1 (configuration not stated),?,-65.0*,nt,-141.3%,nt
CCOc1ccc(N2CC(c3nc4ccccc4n3CCC3CCCCC3)CC2=O)cc1 (configuration not stated),-8.7%,nt,15.9%,-2.6%,?
NCC(=O)c1ccc(Cl)c(Cl)c1,?,nt,nt,-46.1%,nt
COc1ccccc1CC(=O)N1CCN(CCc2ccccc2)CC1,0.5%,5.1,-11.4%,-0.9%,i
CCN(C(=O)Cn1c(=O)oc2cc(S(=O)(=O)N3CCCC3)ccc21)c1cccc(C)c1,nt,nt,nt,-26.0%,nt
CN1CCC(OC(=O)c2ccccc2)CC1,-15.2%,4.7,nt,-4.1%,?
CC(=NCCN1CCOCC1)c1c(O)n(Cc2ccccc2)c(=O)[nH]c1=O,22.7%,-6.1,-3.7%,-12.2%,i
SMILES,TGFb SMAD3 inh,IL-1B inflam inh,ATXN2 expr inh,HepG2 viability,S2 tox
COc1ccc(-c2nc(CN3C(=O)CN=C(c4ccccc4)c4cc(Cl)ccc43)c(C)o2)cc1,?,nt,?,-7.4%,nt
COc1cc(C=C2C(=O)NC(=O)NC2=O)ccc1OCc1ccc([N+](=O)[O-])cc1,0.0%,-13.7,47.7%,1.0%,i
S=C=Nc1cccc(C2(N3CCCCC3)CCCCC2)c1,13.9%,-53.8*,-38.6%,-48.1%,?
Cc1cccc(NP(=O)(Oc2ccccc2F)Oc2ccccc2F)c1,12.6µM*,-99.0*,-16.3%,-59.8%,i
CC(=O)N1CCCc2cc(S(=O)(=O)N3CCCC(C(=O)Nc4cccc(F)c4)C3)ccc21 (configuration not stated),?,2.1,8.6%,2.3%,i
CCN1CCN(CC(=O)c2c(C)n(Cc3ccccc3)c3ccc(OC)cc23)CC1,0.4%,?,-19.0%,-39.2%,i
Cc1ccc(NP(=O)(Oc2ccccc2F)Oc2ccccc2F)cc1C,?,-83.7*,-19.4%,-75.7%,i
Cc1ccc(C(O)P(=O)(OCCC(C)C)c2ccc(N(C)C)cc2)cc1 (configuration not stated),?,-15.6,-0.6%,-40.0%,i
CNC(C)Cc1ccc2c(c1)OCO2 (configuration not stated),nt,nt,-4.1%[116 µM],nt,i
C=C1C(=O)O[C@@H]2C[C@@H](C)[C@@H]3C=CC(=O)[C@@]3(C)[C@@H](OC(C)=O)[C@H]12,0.708µM*,?,1.12µM*,2.51µM*,nt
CCOC(=O)[C@]12Cc3cc(C)ccc3[C@H]1N(C1CCCCC1)C(=O)c1cc(OC)ccc12,nt,-110.7*,5.01µM*,nt,4.47µM*
COc1ccccc1OC(C)C(=O)N1CCC(Cc2ccccc2)CC1 (configuration not stated),?,-72.4*,?,-3.5%,i
CCOc1ccc(CN(CCc2ccc3c(c2)OCO3)Cc2cc(OC)ccc2O)cc1,?,nt,-4.3%,-46.5%,i
O=C1/C(=C/c2ccc(N(CCCl)CCCl)cc2)Cc2ccccc21,13.8%,nt,nt,-23.2%,nt
O=C1NC(=O)N(CCc2ccc(F)cc2)C(=O)/C1=C/c1cccs1,4.5%,-96.9*,?,-18.3%,?
Cc1ccc2c(c1)C1CN(C)CCC1N2C(=O)c1ccco1 (configuration not stated),0.0%,0.2,-8.6%,1.1%,i
COc1cc(/C=C(/C)[N+](=O)[O-])ccc1OCc1ccccc1Cl,5.01µM*,-99.3*,25.1µM*,7.94µM*,31.6µM*
CCCCc1nc2ccccc2c(=O)n1-c1cccc(OC)c1,-22.8%,nt,-13.2%,-17.2%,?
O=C1NC(=O)N(CCc2ccc(F)cc2)C(=O)/C1=C/c1ccco1,11.2%,-52.5*,-30.8%,1.9%,?
C=C1C(=O)O[C@@H]2C[C@@H](C)[C@@H]3C=CC(=O)[C@@]3(C)[C@@H](O)[C@H]12,3.98µM*,-106.0*,1.78µM*,11.2µM*,nt
CCOC(=O)[C@]12Cc3cc(OC)ccc3[C@H]1N(C1CCCCC1)C(=O)c1cc(OC)ccc12,nt,-114.0*,20µM*,nt,12.6µM*
CCOP(=O)(OCC)c1ccc2ccc3ccccc3c(=O)c2c1,-5.3%,nt,-20.3%,-52.2%,i

# Source: PubChem
